# Screening data as filed in PubChem.
# A selection: hits, their analogues and other compounds. The true share with any hit is near 1.3%.
# gsp ag: activates gsp, the McCune-Albright syndrome mutation; actives 0.13% (n = 340,000); gsp mutant cells, cAMP HTRF, 30 min; Potency, µM (highest dose often 76.9 µM), without a hit: top-dose activation (cAMP increase), most hits filed as activators; AID 624287; active means well fitted activation curve with a large enough effect; inconclusive means small, poorly fitted or top-dose-only effect, or another doubt; inactive means no such curve, though single readings can be large or run the other way; cell line not stated here;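 further: phosphodiesterase inhibitor Ro 20-1724 added with compounds to block cAMP breakdown; potency means the concentration at half of the fitted maximal effect; nearly all actives have a fitted effect of over 60% in size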
#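 Cells in DMEM/10% FBS with G418 were pretreated with compounds in DMSO plus […] (300 uM stock) for 30 min at 37C. cAMP was measured by HTRF (cAMP-d2 plus anti-cAMP antibody-K) after 30 min at room temperature.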
# Akt phos inh: blocks phosphorylation of Akt. activity change, % for hits at 50 µM. Neuro2A IGF-stimulated pAkt S473 HTRF, 20 min; stronger effect = lower value. AID 651550. actives 0.32% (n = 360,000); in the data active means activity change below about -80%; inconclusive means mostly about -51% to -80%; further: on the % scale 0 is the no-effect control and ±100 the full control effect
#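 Neuro2A cells (4,500/well, DMEM with 0.5% FBS) were treated with compound at a single 50 µM final concentration, stimulated with 6 nM IGF for 20 min at 37 °C, and lysed. Phospho-Akt Ser473 was read by HTRF as 665/615 ratio ×10^4.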
# RXFP1 agonist: agonists of human relaxin receptor RXFP1. Potency, µM (top dose mostly 57.5 µM), for inactives: at the highest dose activation, most hits filed as activators. HEK293T-RXFP1 cAMP TR-FRET, 30 min; response scale: percent of porcine relaxin response, buffer zero. actives 0.3% (n = 370,000). Q9HBX9; active means well fitted activation curve with a large enough effect; inconclusive means small, poorly fitted or top-dose-only effect; further: potency means the concentration at half of the fitted maximal effect; on the % scale 0 is the no-effect control and ±100 the full control effect; nearly all actives have a fitted effect of over 60% in size
# Target sequence (Q9HBX9 whole entry, looked up): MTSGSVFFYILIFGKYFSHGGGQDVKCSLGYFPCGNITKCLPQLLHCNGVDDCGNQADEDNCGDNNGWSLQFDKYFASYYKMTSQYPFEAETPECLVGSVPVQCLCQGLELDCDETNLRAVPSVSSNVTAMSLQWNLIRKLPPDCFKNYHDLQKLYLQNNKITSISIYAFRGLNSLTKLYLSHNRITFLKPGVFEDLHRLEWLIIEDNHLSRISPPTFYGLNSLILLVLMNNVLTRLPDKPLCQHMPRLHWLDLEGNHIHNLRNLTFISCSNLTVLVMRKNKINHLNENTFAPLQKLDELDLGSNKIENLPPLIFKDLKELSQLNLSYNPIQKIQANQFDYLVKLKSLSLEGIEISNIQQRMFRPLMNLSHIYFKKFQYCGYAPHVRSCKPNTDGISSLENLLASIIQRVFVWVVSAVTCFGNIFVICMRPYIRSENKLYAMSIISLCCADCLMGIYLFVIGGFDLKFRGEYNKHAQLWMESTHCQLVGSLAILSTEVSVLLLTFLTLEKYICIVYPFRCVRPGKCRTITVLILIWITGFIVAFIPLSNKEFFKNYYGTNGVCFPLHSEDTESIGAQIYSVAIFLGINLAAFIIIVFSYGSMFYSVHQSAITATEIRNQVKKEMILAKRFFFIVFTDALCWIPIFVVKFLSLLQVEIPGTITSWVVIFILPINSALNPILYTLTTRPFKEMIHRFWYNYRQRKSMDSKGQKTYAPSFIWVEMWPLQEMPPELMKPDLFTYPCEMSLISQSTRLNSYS
#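 Agonist response is measured as cAMP accumulation in an RXFP1-transfected HEK293T line under PDE4 inhibition. Values are scaled between buffer-only and 29 nM porcine relaxin, and EC50s come from standard Hill equation fits.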
# TSHR antag: antagonists of human thyroid stimulating hormone receptor | P16473 | actives 0.2% (n = 330,000) | activity change, negative = inhibition, % at 11.5 µM | TSHR-expressing cells, TSH-stimulated cAMP HTRF, 2 h; stronger effect = lower value;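 active means activity change below a set negative limit, meaning inhibition stronger than a set level, cut at about -70% in these data; inconclusive means activity change between two set negative limits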; further: on the % scale 0 is the no-effect control and ±100 the full control effect
#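 Read-out is FRET at 665 nm (cryptate excitation 337 nm) from a cryptate-tagged anti-cAMP antibody, competed by cell cAMP against cAMP-d2. Compounds are tested on freshly harvested TSHR cells challenged with 4nM TSH (EC80) for 2 hours at 37 deg C.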
# RXFP1 antagonist: antagonists of human relaxin receptor RXFP1; Q9HBX9; HEK293-RXFP1, relaxin-stimulated cAMP HTRF, 30 min; stronger effect = lower value; activity change, negative = inhibition, % at 57.5 µM; actives 0.59% (n = 350,000);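 active means activity change of -60% or lower, but not beyond a set lower limit; inconclusive means change between -60% and -40%, or beyond the set limit; inactive means change above -40%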; further: on the % scale 0 is the no-effect control and ±100 the full control effect
# gsp antag: antagonizes gsp, the McCune-Albright syndrome mutation; gsp-mutant cells, cAMP HTRF, 30 min; Potency, µM (titrated, usually from 76.9 µM), for the others: at the highest dose activity change, negative = inhibition, hits mostly inhibitors; actives 0.4% (n = 340,000); AID 624288; calls by dose curve; cell line not stated here;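 further: intracellular cAMP measured with PDE inhibitor Ro 20-1724 present during compound exposure; potency means the concentration at half of the fitted maximal effect; on the % scale 0 is the no-effect control and ±100 the full control effect; nearly all actives have a fitted effect of over 65% in size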
#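 Measurement of cellular cAMP by homogeneous time-resolved fluorescence following a 30 min compound exposure at 37C. The PDE inhibitor […] was present throughout; the assay buffer was DPBS with 0.05% BSA and 0.005% Tween 20.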
# The depositor's hits bear a star; i = inactive; ? = inconclusive; nt = no result shown; [ ] = remark or other dose.
SMILES,gsp ag,Akt phos inh,RXFP1 agonist,TSHR antag,RXFP1 antagonist,gsp antag
CCCCOC(=O)CSc1n[nH]c(=O)[nH]c1=O,-32%,-124%*,0%,-10,-5,7%
CCc1ccc(C2N3CC4(C)CN2CC(c2ccccc2)(C3)C4=O)cc1 (stereo unspecified),nt,nt,0%,nt,-20,nt
Cc1ccc(NS(=O)(=O)c2ccc3c(c2)NC(=O)CO3)c(C)c1,-4%,i,1%,4,5,-4%
CC(C)CN1C(=O)c2ccc(C(=O)Nc3ccccn3)cc2C1=O,-11%,i,1%,-2,1,22%
CCCCCCSc1ccc(-c2nc3ccc(C)cn3c2NCCCC)cc1OC,nt,i,nt,nt,nt,nt
Cc1cccc(CSc2ccc3nnc(-c4cccs4)n3n2)c1,-3%,i,0%,-8,2,-24%
C=CCn1c(=O)c2ccccc2n2c(Sc3nnnn3-c3ccccc3)nnc12,8%,-110%*,0%,-11,-21,-2%
C=CCNc1nc2c(c(=O)[nH]c(=O)n2C)n1CCCCC,5%,-114%*,4%,14,2,-1%
Cc1cc(C)n2nc(C(=O)Nc3ccc4c(c3)OCCO4)nc2n1,?,i,14µM*,137,16,-4%
O=C(CSc1nc2ccc([N+](=O)[O-])cc2[nH]1)NC1CCCCCC1,12%[15.4 µM],i,1%,-35,-17,40µM*
CCC(NC(=O)C1CCCC1)c1ccccc1 (stereo unspecified),-11%[15.4 µM],i,nt,nt,-7,4%
CC(=O)Nc1cccc(-c2csc(Nc3ncccn3)n2)c1,nt,nt,0%,-5,nt,nt
O=C(NCc1ccccc1)C(c1ccc(-c2ccccc2)cc1)n1c(=O)c(-c2cc3ccccc3[nH]2)nc2ccccc21 (stereo unspecified),nt,i,nt,nt,nt,nt
CCOC(=O)c1c(C)[nH]c(C(=O)OCC(=O)N2CC(C)OC(C)C2)c1C (stereo unspecified),?,-130%*,0%,17,5,0%
COc1ccc(C(=O)Nc2ccc(Cl)c(S(=O)(=O)N3CCOCC3)c2)cc1,29%,i,nt,-45,?,?
CN1C(=O)/C(=C/c2ccccc2F)Sc2ccc(C(=O)NCC3CCCO3)cc21 (stereo unspecified),?,i,0%,-1,-9,32µM*
CC1CN(C(=O)c2cc(-c3ccc(Cl)s3)nc3ccccc23)CC(C)O1 (stereo unspecified),0%,i,5%,10,?,7%
Cc1ccc(C(C)OC(=O)C2(C)CCC(C(=O)O)C2(C)C)cc1 (stereo unspecified),nt,nt,nt,nt,-7,nt
CC(=O)Nc1ccc(S(=O)(=O)N2CCC(C(N)=O)(N3CCCCC3)CC2)cc1,0%[15.4 µM],i,-2%,27,4,1%
NC(=O)C1CCN(c2nc(-c3ccccc3)cs2)CC1,nt,nt,nt,2,nt,nt
CCOCCSc1nc2c(c(=O)[nH]c(=O)n2C)n1CCCc1ccccc1,0%,-114%*,1%,-3,3,10%
COc1cccc(CN(C)C(=O)c2cc(COc3c(F)cccc3F)on2)c1,19%,i,0%,-15,11,5%
CC(C)C(=O)Nc1cccc(C(F)(F)F)c1,nt,nt,nt,nt,-8,nt
O=S(=O)(c1ccccc1)c1cnn2c(C(F)(F)F)cc(-c3ccccc3)nc12,9%,-90%*,-2%,-6,-2,1%
Cc1cccc(Cc2c(C)nc3c(C(=O)N4CCN(Cc5ccc6c(c5)OCO6)CC4)cnn3c2C)c1,2%,-83%*,3%,20,-2,-10%
SMILES,gsp ag,Akt phos inh,RXFP1 agonist,TSHR antag,RXFP1 antagonist,gsp antag
O=C(N=C1SC2CS(=O)(=O)CC2N1c1ccc(F)cc1)C1CC1 (stereo unspecified),?,i,-3%,-109*,-12,10%
O=C(CSc1n[nH]c(-c2cccnc2)n1)Nc1cccc(Cl)c1,-31%,i,3%,-6,-8,-14%
COCCn1nnnc1C(c1ccc2ncccc2c1)N1CCc2ccccc21 (stereo unspecified),-35%,i,5%,-12,-13,-9%
CCOc1ccc(-c2cc(OC(=O)c3ccccc3)c3c(C)oc(C)c3c(=O)c2)cc1,nt,nt,6%,nt,-11,nt
COc1ccc(/C=N/Nc2nc(-c3cccc(S(=O)(=O)N4CCCC4)c3)cs2)cc1OC,-50%,i,1%,-1,-4,12%
O=C1C2C(c3ccccc3)C=CC(c3ccccc3)C2C(=O)N1CCCO (stereo unspecified),12%,-102%*,-1%,0,-8,-7%
Cc1nc2ccc(S(=O)(=O)Nc3cc(-c4nc5cccnc5s4)ccc3C)cc2s1,39%,i,14%,-2,4,10%
Cc1ccc(N(Cc2cccs2)C(=O)c2ccc(Br)o2)cc1,nt,nt,0%,nt,-85*,nt
CCc1ccc(-n2c(=O)c3c(C)c(C(=O)N(C)C)sc3n(Cc3ccccc3F)c2=O)cc1,nt,nt,-2%,nt,-9,nt
COc1ccc(C(=O)/C=C2\C(=O)Nc3ccc(Br)cc32)cc1,0%,i,nt,nt,-75*,7%
CCOC(=O)c1c(-c2ccco2)csc1N,1%,-124%*,0%,7,-4,3%
O=C(O)CCSCCC(=O)O,-4%,-106%*,3%,16,-4,20%
CCc1noc(C)c1C(=O)OCC(=O)Nc1nc(-c2ccc(F)c(F)c2)cs1,8%,i,0%,?,-13,40µM*
O=C1Cc2c(-c3ccccc3)cc(-c3cccc(Cl)c3)nc2-c2ccccc2N1,25%,i,nt,nt,7,-5%
Cc1cccc(/C=C(\C#N)C(=O)Nc2ccccn2)c1,?,i,4%,-3,7,6%
Cc1ccc(S(=O)(=O)N(C)CC(O)Cn2c3ccccc3c3ccccc32)cc1 (stereo unspecified),0%,-114%*,2%,0,-5,-5%
COc1ccc(C(=O)Nc2nc3ccccc3[nH]2)cc1,6%,i,0%,-1,-78*,-16%
C[C@@H]1CCCCO[C@@H](CN(C)C(=O)Nc2ccccc2)[C@@H](C)CN([C@H](C)CO)C(=O)c2cc(N(C)C)ccc2O1,14µM*,i,nt,nt,5,nt
CC1=NN(c2ccccc2)C(=O)C1N=Nc1ccc(C)cc1 (stereo unspecified),nt,nt,0%,3,nt,nt
CNS(=O)(=O)c1cc(NC(=O)c2cncn2-c2ccccc2)ccc1C,3%,i,3%,-23,-4,4%
COc1cccc(NC(=O)CN(C)C(=O)c2cc(-c3ccccc3)nc3ccccc23)c1,4%,i,0%,-3,-34,?
C[N+]1(CC2COC(c3ccccc3)(c3ccccc3)O2)CCCCC1 (stereo unspecified),nt,nt,nt,nt,-2,nt
CCN(CC)c1ccc(N2C(=O)/C(=C/c3cccs3)SC2=S)cc1,-27%,-103%*,1%,-2,-6,-1%
